About 7,900 targets were measured; listed, in parts, are those with a hit and a random draw of the rest. About 0.6% of all pairs of compound and target were hits. Values without a mark were called inactive.

What all share (test): log2 fold change, soluble protein after heating vs DMSO (PISA); higher = thermal stabilisation; K562 cells, 10 uM, 30 min; active = over 0.2 and 3.5 SD of the protein, either way, in both replicates (recomputed)
Compound in assay [1]: CC1=C(SC2=C1C(=N[C@H](C3=NN=C(N32)C)CC(=O)N)C4=CC=C(C=C4)Cl)C
The method in brief:
(§1)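 K562 cells at 2×10^6 cells/mL were exposed to 10 μM compound for 30 min, then aliquots were heated for 3 min across 48°C-58°C, pooled, and extracted in PBS containing 0.5% NP-40 at 4°C. The supernatant after 21,000xg for 90 min was taken as soluble protein and measured by TMTpro 16plex LC-MS/MS with channel sums equalised. Thermal stability is reported relative to control samples, with values from duplicates. Fold changes are given on a log2 scale.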

Compound in assay [2]: c1ccc([C@@H]2C[C@H]2NC2CCNCC2)cc1
Put shortly: as §1

Compound in assay [3]: C1=CC=C(C=C1)[C@H](COC2=CC3=C(C=C2)NC(=O)N3)NC(=O)C4=CC=CN(C4=O)CC5=CC(=C(C=C5)F)F
The method in brief:
as §1

Compound in assay [4]: CC1=C2C(=CC=C1)N=C(N(C2=O)C3=CC=CC=C3C)CN4C=NC5=C(N=CN=C54)N
The method in brief: as §1

Compound in assay [5]: Cc1sc2c(c1C)C(c1ccc(Cl)cc1)=N[C@@H](CC(=O)OC(C)(C)C)c1nnc(C)n1-2
The method in brief:
as §1

Sequence of UniProt Q13242 (Q13242 whole entry, looked up): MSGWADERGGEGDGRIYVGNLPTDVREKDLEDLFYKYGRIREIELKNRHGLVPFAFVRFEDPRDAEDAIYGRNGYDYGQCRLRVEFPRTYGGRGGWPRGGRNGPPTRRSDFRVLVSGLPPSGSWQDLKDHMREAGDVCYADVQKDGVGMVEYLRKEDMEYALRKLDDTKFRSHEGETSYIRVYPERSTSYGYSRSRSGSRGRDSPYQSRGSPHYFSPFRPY
Sequence of UniProt Q9Y2W1 (Q9Y2W1 whole entry, looked up): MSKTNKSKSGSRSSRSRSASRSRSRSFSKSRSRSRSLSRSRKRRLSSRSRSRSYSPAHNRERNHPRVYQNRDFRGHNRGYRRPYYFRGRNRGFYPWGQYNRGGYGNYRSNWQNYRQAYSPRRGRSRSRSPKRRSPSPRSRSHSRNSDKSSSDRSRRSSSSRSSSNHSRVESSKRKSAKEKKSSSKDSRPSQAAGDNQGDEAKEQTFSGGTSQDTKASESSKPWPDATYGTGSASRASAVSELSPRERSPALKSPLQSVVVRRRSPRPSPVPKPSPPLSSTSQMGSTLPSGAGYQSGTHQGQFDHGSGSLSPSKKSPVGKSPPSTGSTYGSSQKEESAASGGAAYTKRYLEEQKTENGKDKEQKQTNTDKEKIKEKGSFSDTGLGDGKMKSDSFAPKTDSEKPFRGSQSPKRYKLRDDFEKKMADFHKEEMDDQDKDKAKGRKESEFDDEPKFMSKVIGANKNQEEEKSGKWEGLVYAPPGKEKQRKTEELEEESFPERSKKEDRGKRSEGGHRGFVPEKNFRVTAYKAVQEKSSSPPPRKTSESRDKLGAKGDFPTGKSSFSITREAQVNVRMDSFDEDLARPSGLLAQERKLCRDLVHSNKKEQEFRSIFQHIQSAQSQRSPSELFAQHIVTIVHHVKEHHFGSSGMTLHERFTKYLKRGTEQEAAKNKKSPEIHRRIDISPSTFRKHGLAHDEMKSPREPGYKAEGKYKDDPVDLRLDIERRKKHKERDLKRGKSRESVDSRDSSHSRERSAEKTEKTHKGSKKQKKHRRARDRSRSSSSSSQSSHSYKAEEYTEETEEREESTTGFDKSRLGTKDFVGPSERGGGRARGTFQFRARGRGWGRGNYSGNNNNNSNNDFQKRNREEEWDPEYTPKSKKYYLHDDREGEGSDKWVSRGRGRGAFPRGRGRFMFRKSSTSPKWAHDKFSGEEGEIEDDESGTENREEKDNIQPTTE
Sequence of UniProt Q02447 (Q02447 whole entry, looked up): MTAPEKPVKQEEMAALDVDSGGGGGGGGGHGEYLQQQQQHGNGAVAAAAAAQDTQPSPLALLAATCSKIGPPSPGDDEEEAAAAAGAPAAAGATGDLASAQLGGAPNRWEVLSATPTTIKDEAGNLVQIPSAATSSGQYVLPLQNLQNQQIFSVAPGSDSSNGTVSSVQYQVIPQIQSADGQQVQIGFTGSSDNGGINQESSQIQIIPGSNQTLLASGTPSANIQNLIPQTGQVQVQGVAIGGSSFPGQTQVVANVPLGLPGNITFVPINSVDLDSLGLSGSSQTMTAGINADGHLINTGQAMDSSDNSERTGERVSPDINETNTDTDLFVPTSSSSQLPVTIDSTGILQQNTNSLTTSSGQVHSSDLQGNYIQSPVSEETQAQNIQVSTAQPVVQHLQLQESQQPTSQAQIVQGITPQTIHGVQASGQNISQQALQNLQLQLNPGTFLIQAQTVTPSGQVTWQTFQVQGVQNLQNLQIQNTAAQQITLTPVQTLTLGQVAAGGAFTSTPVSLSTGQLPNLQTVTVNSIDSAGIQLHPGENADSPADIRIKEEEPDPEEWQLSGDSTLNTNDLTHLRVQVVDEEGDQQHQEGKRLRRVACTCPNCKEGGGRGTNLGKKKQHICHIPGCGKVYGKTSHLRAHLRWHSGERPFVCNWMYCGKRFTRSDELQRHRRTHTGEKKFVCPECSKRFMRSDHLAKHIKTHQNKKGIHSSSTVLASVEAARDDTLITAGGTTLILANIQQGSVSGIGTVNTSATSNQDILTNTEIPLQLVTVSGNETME
Sequence of UniProt Q9BUA3 (Q9BUA3 whole entry, looked up): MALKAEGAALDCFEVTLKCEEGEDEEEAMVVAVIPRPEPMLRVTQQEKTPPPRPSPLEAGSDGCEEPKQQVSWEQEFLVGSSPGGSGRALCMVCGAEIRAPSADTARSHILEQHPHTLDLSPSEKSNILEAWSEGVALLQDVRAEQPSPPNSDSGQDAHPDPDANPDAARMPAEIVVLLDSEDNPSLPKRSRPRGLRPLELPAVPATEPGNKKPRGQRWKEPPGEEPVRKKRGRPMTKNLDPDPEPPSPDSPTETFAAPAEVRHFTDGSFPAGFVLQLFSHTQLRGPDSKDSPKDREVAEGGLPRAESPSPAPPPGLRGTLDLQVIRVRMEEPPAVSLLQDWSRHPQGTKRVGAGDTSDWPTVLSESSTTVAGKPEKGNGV
Sequence of UniProt O76062 (O76062 whole entry, looked up): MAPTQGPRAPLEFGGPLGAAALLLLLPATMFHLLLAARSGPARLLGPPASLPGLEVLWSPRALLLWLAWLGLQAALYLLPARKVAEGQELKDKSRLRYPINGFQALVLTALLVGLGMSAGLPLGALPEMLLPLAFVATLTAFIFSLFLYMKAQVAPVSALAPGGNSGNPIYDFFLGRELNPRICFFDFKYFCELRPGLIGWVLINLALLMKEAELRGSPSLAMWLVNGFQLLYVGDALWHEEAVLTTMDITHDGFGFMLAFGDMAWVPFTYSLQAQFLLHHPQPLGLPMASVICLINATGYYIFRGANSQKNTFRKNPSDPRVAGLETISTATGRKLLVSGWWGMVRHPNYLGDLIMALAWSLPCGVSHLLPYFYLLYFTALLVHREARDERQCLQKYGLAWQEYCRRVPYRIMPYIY
Sequence of UniProt P42229 (P42229 whole entry, looked up): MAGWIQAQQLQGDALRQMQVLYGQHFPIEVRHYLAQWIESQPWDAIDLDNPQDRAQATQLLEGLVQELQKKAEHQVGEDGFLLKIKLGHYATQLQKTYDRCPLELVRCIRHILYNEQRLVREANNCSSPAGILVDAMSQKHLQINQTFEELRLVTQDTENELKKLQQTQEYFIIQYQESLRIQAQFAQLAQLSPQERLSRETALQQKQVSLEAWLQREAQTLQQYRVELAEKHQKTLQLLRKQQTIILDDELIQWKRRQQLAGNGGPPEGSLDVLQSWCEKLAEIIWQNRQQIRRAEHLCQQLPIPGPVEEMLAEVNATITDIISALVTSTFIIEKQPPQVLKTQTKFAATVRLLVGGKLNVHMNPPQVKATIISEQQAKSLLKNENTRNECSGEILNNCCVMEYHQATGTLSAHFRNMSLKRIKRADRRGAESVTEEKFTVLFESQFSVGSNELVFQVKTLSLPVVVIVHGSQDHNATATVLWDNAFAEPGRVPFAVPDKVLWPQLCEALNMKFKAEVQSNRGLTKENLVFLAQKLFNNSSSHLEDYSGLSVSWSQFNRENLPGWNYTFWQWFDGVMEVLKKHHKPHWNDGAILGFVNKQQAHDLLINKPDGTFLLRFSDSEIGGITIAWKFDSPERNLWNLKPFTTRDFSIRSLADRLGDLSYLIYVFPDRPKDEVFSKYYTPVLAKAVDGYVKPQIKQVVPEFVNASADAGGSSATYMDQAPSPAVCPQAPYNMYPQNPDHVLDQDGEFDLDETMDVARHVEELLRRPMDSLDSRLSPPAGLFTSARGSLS
Sequence of UniProt P51571 (P51571 whole entry, looked up): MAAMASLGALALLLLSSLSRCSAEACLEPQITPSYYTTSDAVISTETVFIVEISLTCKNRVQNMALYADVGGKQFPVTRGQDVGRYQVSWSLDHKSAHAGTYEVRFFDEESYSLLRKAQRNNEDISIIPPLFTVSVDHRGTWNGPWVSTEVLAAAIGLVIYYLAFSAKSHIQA
Sequence of UniProt Q96BZ9 (Q96BZ9 whole entry, looked up): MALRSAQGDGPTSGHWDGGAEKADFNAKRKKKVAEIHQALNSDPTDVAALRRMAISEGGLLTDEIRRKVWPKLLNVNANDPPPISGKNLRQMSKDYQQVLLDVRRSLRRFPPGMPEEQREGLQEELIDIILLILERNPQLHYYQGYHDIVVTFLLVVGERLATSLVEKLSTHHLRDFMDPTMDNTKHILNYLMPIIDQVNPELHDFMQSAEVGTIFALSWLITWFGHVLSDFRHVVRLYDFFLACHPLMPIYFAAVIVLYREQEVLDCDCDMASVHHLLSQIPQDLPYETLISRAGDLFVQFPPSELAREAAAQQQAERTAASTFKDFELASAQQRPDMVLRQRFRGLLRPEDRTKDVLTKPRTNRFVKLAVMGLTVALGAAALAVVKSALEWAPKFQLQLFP
Sequence of UniProt Q9NY26 (Q9NY26 whole entry, looked up): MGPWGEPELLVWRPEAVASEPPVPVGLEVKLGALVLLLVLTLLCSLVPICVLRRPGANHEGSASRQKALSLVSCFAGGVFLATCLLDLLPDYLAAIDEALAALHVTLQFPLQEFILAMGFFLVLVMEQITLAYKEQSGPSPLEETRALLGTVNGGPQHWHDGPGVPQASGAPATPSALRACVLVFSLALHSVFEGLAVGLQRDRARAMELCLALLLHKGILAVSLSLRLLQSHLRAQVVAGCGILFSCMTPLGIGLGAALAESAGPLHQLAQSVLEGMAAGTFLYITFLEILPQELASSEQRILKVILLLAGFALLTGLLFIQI
Sequence of UniProt Q9BWG4 (Q9BWG4 whole entry, looked up): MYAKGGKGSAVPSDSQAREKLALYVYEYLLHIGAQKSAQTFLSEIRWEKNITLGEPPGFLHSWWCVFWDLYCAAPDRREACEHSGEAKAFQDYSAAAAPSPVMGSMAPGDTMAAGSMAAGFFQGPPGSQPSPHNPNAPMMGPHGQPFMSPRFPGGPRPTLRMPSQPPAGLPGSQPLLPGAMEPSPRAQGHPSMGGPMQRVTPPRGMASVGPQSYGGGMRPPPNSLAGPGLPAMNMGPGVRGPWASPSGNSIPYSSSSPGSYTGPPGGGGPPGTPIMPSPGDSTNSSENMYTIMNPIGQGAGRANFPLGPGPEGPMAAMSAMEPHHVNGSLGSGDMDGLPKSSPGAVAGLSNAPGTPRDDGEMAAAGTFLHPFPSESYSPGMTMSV

For the target SLC39A1 (UniProt Q9NY26), the log2 fold change in assay [1] was -0.156; in assay [2], 0.053.

Consider SPINDOC (UniProt Q9BUA3), for which the log2 fold change in assay [3] is 0.03; in assay [1], 0.02; in assay [4] it was -0.066; in assay [5], 0.145; in assay [2], 0.041.

For THRAP3 (UniProt Q9Y2W1), the log2 fold change in assay [3] is 0.09; in assay [1], 0.193; in assay [4], -0.072; in assay [5], 0.046; in assay [2], 0.028.

Take SP3 (UniProt Q02447): the log2 fold change in assay [3] is 0.018; in assay [1], -0.024; in assay [4] it was -0.043; in assay [5], 0.025; in assay [2], 0.009.

Regarding SRSF9 (UniProt Q13242), the log2 fold change in assay [3] was 0.045; in assay [1], -0.452; in assay [4] it was -0.38; in assay [2], 0.041.

Take TACC2 (UniProt O95359): the log2 fold change was -0.031 in assay [3]; -0.03 in assay [1]; 0.166 in assay [4]; 0.011 in assay [5]; 0.05 in assay [2].

For TM7SF2 (UniProt O76062), the log2 fold change was 0.182 in assay [1], -0.129 in assay [4] and 0.159 in assay [2].

Consider SSBP4 (UniProt Q9BWG4), for which the values for the log2 fold change in assay [3] and in assay [5] were 0.086 and 0.037, respectively.

For STAT5A (UniProt P42229), the log2 fold change is -0.028 in assay [3]; 0.058 in assay [1]; 0.134 in assay [4]; -0.006 in assay [5]; 0.008 in assay [2].

Take SSR4 (UniProt P51571): the log2 fold change in assay [3] was 0.045; in assay [1] it was 0.046; in assay [4] it was 0.002; in assay [5], -0.048; in assay [2], -0.018.

As to TBC1D20 isoform 3 (UniProt Q96BZ9), the log2 fold change in assay [3] is 0.017; in assay [1], 0.069; in assay [4], -0.021; in assay [2], -0.403 (active).

The values are drawn from the supplement of paper PMC10849652.
